Earlier results on 26 molecules are cited in PubChem BioAssay AID977611.

The data set can be described thus: PubChem AID 977611. The settings on record: PDB protein-ligand complexes, literature Kd.

Screen size: about 3,900 compounds; about 3,900 (100%) were called active. No cut-off is given here; in the data, nearly all actives have Kd up to about 4200 µM. So high a share suggests a set chosen from earlier hits. Some of the results follow. Where a SMILES comes first, the peptide text is derived from it. Non-standard residues stand in square brackets, D forms with d. Square brackets hold non-standard residues; d marks the D form. Residues, ends and D or L forms follow the SMILES beside them. Peptide text beside a SMILES is read from it. [ ]: non-standard residue; d: D form. Orn(CH(NH2)2) = NC(N)NCCC[C@H](N)C(=O)O; Leu(ol) = CC(C)C[C@H](N)CO

By Kd is commonly meant the equilibrium constant for the complex coming apart. `O[C@@H]1[C@H](O)[C@@H](O[P+](O)(O)O)[C@H](O[P+](O)(O)O)[C@@H](O)[C@@H]1O[P+](O)(O)O`: the Kd runs as follows: (protein: Ligand-Binding Domain of rat InsP3 Receptor, PDB entry 3t8s) 0.00282 µM (active); (protein: Rabphilin-3A, PDB entry 4np9) 9.4 µM (active).

As to `NC1NC(=O)c2ncn([C@@H]3O[C@@H]4CO[P+](O)(O)O[C@H]4[C@H]3O)c2N1` (stereo partly specified), the Kd (protein: Diguanylate cyclase, PDB entry 4kg1) is 0.274 µM (active).

Consider `Nc1ncnc2c1ncn2[C@@H]1O[C@@H]2CO[P+](O)(O)O[C@@H]3[C@H](O)[C@@H](CO[P+](O)(O)O[C@H]2[C@H]1O)O[C@H]3n1cnc2c1NC(N)NC2=O` (stereo partly specified), for which the Kd is 0.00379 µM (active) (protein: Stimulator of interferon genes protein, PDB entry 4ksy); 0.11 µM (active) (protein: Stimulator of interferon genes protein, PDB entry 4loh); 0.3 µM (active) (protein: Stimulator of interferon genes protein, PDB entry 4loj).

Regarding `Nc1ncnc2c1ncn2[C@@H]1O[C@@H]2CO[P+](O)(O)O[C@@H]3[C@H](O)[C@@H](CO[P+](O)(O)O[C@@H]1[C@@H]2O)O[C@H]3n1cnc2c1NC(N)NC2=O` (stereo partly specified), the Kd (protein: Stimulator of interferon genes protein, PDB entry 4loi) was 0.17 µM (active).

With `CSCC[C@H](NC(=O)[C@@H]1CCCN1C(=O)[C@@H](NC(=O)[C@H](CCCNC(N)N)NC(=O)[C@H](CO)NC(=O)CN)[C@@H](C)O[P+](O)(O)O)C(=O)N[C@@H](Cc1ccc(O)cc1)C(=O)NCC(=O)O` (HELM PEPTIDE1{G.S.[NC(N)NCCC[C@H](N[*:1])C(=O)[*:2]].[C[C@@H](O[P+](O)(O)O)[C@H](N[*:1])C(=O)[*:2]].P.M.Y.G}$$$$V2.0), the Kd (protein: RNA polymerase-associated protein RTF1 homolog, PDB entry 4l1u) was 5.45 µM (active).

Take `CC(C)C[C@H](NC(=O)[C@H](CC(C)C)NC(=O)[C@H](CCCNC(N)N)NC(=O)[C@H](CO)NC(=O)[C@H](CC(C)C)NC(=O)[C@H](CCCNC(N)N)NC(=O)[C@@H]1CCCN1C(=O)CN)C(=O)N[C@@H](CO)C(=O)N[C@@H](Cc1ccc(O)cc1)C(=O)N[C@@H](C)C(=O)O` (HELM PEPTIDE1{G.P.[NC(N)NCCC[C@H](N[*:1])C(=O)[*:2]].L.S.[NC(N)NCCC[C@H](N[*:1])C(=O)[*:2]].L.L.S.Y.A}$$$$V2.0): under “protein: rat Tom20(translocases of outer mitochondrial membranes), PDB entry 1om2”, the Kd was 20 µM (active).

Consider `CC(C)C[C@@H](CO)NC(=O)[C@H](CO)NC(=O)[C@H](CCCNC(N)N)NC(=O)[C@H](CC(C)C)NC(=O)[C@H](CO)NC(=O)[C@H](C)NC(=O)[C@H](CC(C)C)NC(=O)[C@@H]1CCCN1C(=O)[C@H](Cc1ccc(O)cc1)NC(=O)[C@H](CC(C)C)NC(=O)[C@@H](N)CCC(=O)O` (H-ELYPLASL[Orn(CH(NH2)2)]S[Leu(ol)]), for which the Kd (protein: ALIX, PDB entry 2r05) was 7 µM (active).

With `CC(C)[C@H](NC(=O)[C@H](CCC(=O)O)NC(=O)[C@H](C)NC(=O)[C@H](Cc1ccc(O)cc1)NC(=O)[C@H](CO)NC(=O)[C@@H]1CCCN1C(=O)[C@@H]1CCCN1C(=O)[C@H](C)NC(=O)[C@@H](N)CCC(=O)O)C(=O)O` (H-EAPPSYAEV-OH), the Kd (protein: 3rd WW domain of Human Nedd4, PDB entry 4n7h) was 3.3 µM (active).

Turning to `CC(C)C[C@H](NC(=O)[C@H](CO)NC(=O)[C@H](CCCNC(N)N)NC(=O)[C@H](CC(C)C)NC(=O)[C@H](CO)NC(=O)[C@@H](NC(=O)[C@H](CC(C)C)NC(=O)[C@@H]1CCCN1C(=O)[C@H](Cc1ccc(O)cc1)NC(=O)[C@H](CC(C)C)NC(=O)[C@@H](N)CCC(=O)O)[C@@H](C)O)C(=O)O` (H-ELYPLTSL[Orn(CH(NH2)2)]SL-OH), for the setting “protein: ALIX, PDB entry 2r02”, the Kd was 8 µM (active).

On to Ac-LPLYTSPSLPNITLGLP-OH, for which the Kd (protein: Ankyrin Repeat Domains of Human ANKRA2, PDB entry 3v31) was 1.6 µM (active).

As to H-PLYTSPSLPNITLGLP-OH, the Kd (protein: DNA-binding protein RFXANK, PDB entry 3uxg) was 109 µM (active).

On to H-NPGLAYGNPYS-OH, for which, where the note is “protein: Galectin-8, PDB entry 4gxl”, the Kd was 5.2 µM (active).

In the case of `CC[C@H](C)[C@H](NC(=O)[C@@H]1CCCN1C(=O)[C@H](CC(C)C)NC(=O)[C@@H](NC(=O)[C@H](CO)NC(=O)CN)[C@@H](C)O)C(=O)N1CCC[C@H]1C(=O)NCC(=O)N[C@H](C(=O)N1CCC[C@H]1C(=O)N1CCC[C@H]1C(=O)N1CCC[C@H]1C(=O)N[C@@H](CC(N)=O)C(=O)N[C@@H](Cc1ccc(O)cc1)C(=O)N[C@@H](CC(=O)O)C(=O)N[C@@H](CO)C(=O)N[C@@H](CC(C)C)C(=O)O)[C@@H](C)O` (H-GSTLPIPGTPPPNYDSL-OH), the Kd (protein: Ubiquitin ligase Nedd4( WW? domain), PDB entry 1i5h) was 53 µM (active).

Take H-TCIYNPLFGS-OH: where the note is “protein: Sorting nexin-17 SNX17, PDB entry 4tkn”, the dissociation constant Kd is 1.3 µM (active).

As to `CCC(=O)C(=O)O`, the Kd (protein: 4-HYDROXY-2-OXO-HEPTANE-1,7-DIOATE ALDOLASE, PDB entry 4b5t) was 470 µM (active).

Regarding `CC(=O)N[C@H]1/C(=N/OC(=O)Nc2ccccc2)O[C@H](CO)[C@@H](O)[C@@H]1O`, the Kd (protein: BETA-N-ACETYLHEXOSAMINIDASE, PDB entry 4azb) is 0.0577 µM (active); the Kd (protein: BETA-N-ACETYLHEXOSAMINIDASE, PDB entry 4azg) is 0.079 µM (active); the Kd (protein: BETA-N-ACETYLHEXOSAMINIDASE, PDB entry 4azi) was 0.0356 µM (active).

For `COc1ccc(C[C@H](NC(=O)[C@@H](C)NC(=O)CN2CCOCC2)C(=O)N[C@@H](Cc2ccccc2)[C@@H](O)[C@H](C)CO)cc1`, the Kd (protein: yCP, PDB entry 4qlv) is 0.014 µM (active).

Take `CCC[C@H](COc1ccc(-c2nc3ccccc3n2Cc2ccccc2)cc1)n1c(-c2ccccc2)nc2ccccc21`: the Kd (protein: Retinal rod rhodopsin-sensitive cGMP 3',5'-cyclic phosphodiesterase subunit delta, PDB entry 4jvb) is 0.039 µM (active).

H-GSLLRVQAHIRKKMV-OH: the Kd (protein: Myosin A tail domain interacting protein MTIP-delta60, PDB entry 4r1e) was 0.052 µM (active).

As for `CC[C@H](C)[C@H](NC(=O)[C@@H]1CCCN1C(=O)[C@H](CCCNC(N)N)NC(=O)[C@@H]1CCCN1C(=O)[C@H](Cc1cnc[nH]1)NC(=O)[C@@H](N)CO)C(=O)N[C@@H](CCCNC(N)N)C(=O)N[C@H](C(=O)O)C(C)C` (H-SHP[Orn(CH(NH2)2)]PI[Orn(CH(NH2)2)]V-OH), the Kd (protein: Chaperone protein DnaK, PDB entry 4ezr) is 6.3 µM (active).

`C[C@H](NC(=O)CN)C(=O)N[C@@H](Cc1ccccc1)C(=O)N[C@@H](Cc1ccccc1)C(=O)N[C@@H](CO)C(=O)N[C@@H](C)C(=O)N[C@@H](CCCNC(N)N)C(=O)NCC(=O)N[C@@H](Cc1cnc[nH]1)C(=O)N[C@@H](CCCNC(N)N)C(=O)N1CCC[C@H]1C(=O)O` (H-GAFFSA[Orn(CH(NH2)2)]GH[Orn(CH(NH2)2)]P-OH): where the note is “protein: fibrinogen-binding protein SdrG, PDB entry 1r17”, the Kd is 0.379 µM (active).

With `CSCC[C@H](NC(=O)[C@H](CCC(=O)O)NC(=O)[C@H](CCCNC(N)N)NC(=O)[C@@H](N)Cc1cnc[nH]1)C(=O)N[C@@H](C)C(=O)N[C@H](C(=O)N[C@@H](CC(=O)O)C(=O)N[C@@H](CS)C(=O)N1CCC[C@H]1C(=O)O)C(C)C` (H-H[Orn(CH(NH2)2)]EMAVDCP-OH), the Kd (protein: Par-6 PDZ domain, PDB entry 1x8s) was 8 µM (active).

With `CC(C)C[C@H](NC(=O)[C@H](CCC(=O)O)NC(=O)[C@@H](N)CCCNC(N)N)C(=O)N[C@@H](CC(C)C)C(=O)N1CCC[C@H]1C(=O)N[C@@H](CCC(=O)O)C(=O)N[C@@H](CC(C)C)C(=O)N1CCC[C@H]1C(=O)N[C@@H](Cc1cnc[nH]1)C(=O)N1CCC[C@H]1C(=O)N1CCC[C@H]1C=O` (H-[Orn(CH(NH2)2)]ELLPELPHPP-aldehyde), the Kd (protein: MIT domain of Saci1372 (Vps4), PDB entry 2w2u) was 35 µM (active).

On to `CSCC[C@H](NC(=O)[C@H](CCCCN)NC(=O)[C@@H](NC(=O)[C@H](Cc1ccc(O)cc1)NC(=O)[C@@H](NC(=O)CNC(=O)[C@@H](NC(=O)[C@@H](N)[C@@H](C)O)[C@@H](C)O)C(C)C)C(C)C)C(=O)N1CCC[C@H]1C(=O)N1CCC[C@H]1C(=O)O` (H-TTGVYVKMPP-OH), for which the Kd (protein: AP50, PDB entry 1h6e) is 0.7 µM (active).

Take `CC[C@H](C)[C@H](NC(=O)[C@H](CO)NC(=O)[C@H](CCCNC(N)N)NC(=O)CNC(=O)[C@H](C)NC(=O)[C@H](CCC(=O)O)NC(=O)[C@H](CCCCN)NC(=O)[C@@H](NC(=O)[C@@H](NC(=O)[C@H](C)NC(=O)[C@@H](NC(=O)[C@H](CC(C)C)NC(=O)[C@H](CO)NC(=O)CN)C(C)C)[C@@H](C)O)C(C)C)C(=O)N[C@@H](Cc1cnc[nH]1)C(=O)N[C@@H](CCC(=O)O)C(=O)N[C@H](C(=O)N1CCC[C@H]1C(=O)N[C@@H](CCCNC(N)N)C(=O)O)[C@@H](C)CC` (H-GSLVATVKEAG[Orn(CH(NH2)2)]SIHEIP[Orn(CH(NH2)2)]-OH): the Kd (protein: the BTB domain from B-cell lymphoma 6 protein(BCL6), PDB entry 1r2b) is 11.4 µM (active).

In the case of `CSCC[C@H](NC(=O)[C@H](Cc1cnc[nH]1)NC(=O)[C@@H](NC(=O)[C@H](CCCCN)NC(=O)[C@H](C)NC(=O)[C@H](CO)NC(=O)[C@H](C)NC(=O)[C@@H](N)CCCNC(N)N)[C@@H](C)O)C(=O)N[C@@H](Cc1ccc(O)cc1)C(=O)N1CCC[C@H]1C(=O)N[C@H](C(=O)N[C@@H](CCCNC(N)N)C(=O)N[C@@H](CC(N)=O)C(=O)N[C@@H](Cc1ccc(O)cc1)C(=O)N[C@@H](CO)C(=O)N1CCC[C@H]1C(=O)O)C(C)C` (H-[Orn(CH(NH2)2)]ASAKTHMYPV[Orn(CH(NH2)2)]NYSP-OH), the Kd (protein: ezrinradixinmoesin (ERM) proteins, PDB entry 2emt) was 0.201 µM (active).
